High-throughput results: PubChem, National Center for Advancing Translational Sciences (NCATS)
Epigenetic derep = regulators of epigenetic silencing causing reporter derepression in mouse cells; murine LDR cells, GFP reporter derepression, 30 h; AID 1865; 280,000 tested, 0.2% active; Potency, µM (series often up to 53.9 µM), inactives show at the highest dose GFP activation, usual class: activators; active = well fitted activation curve with a large enough effect; inconclusive = small, poorly fitted or top-dose-only effect; note: potency is the fitted concentration of half-maximal effect; % of control where 0% means no effect; nearly all actives have a fitted effect of over 60% in size
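Murine LDR cells bearing a silenced CMV-driven GFP reporter were exposed to compound for 30 h at 37 C. After PBS washes, GFP-positive cells (20-120 um objects) counted by laser-scanning microplate cytometry.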
Menin MLL FP TR = displaces Texas Red mutant MLL peptide from human menin; 270,000 tested, 0.23% active; Menin + Texas Red MLL mutant peptide, fluorescence polarization; Potency, µM (highest dose often 61.6 µM), for the others: top-dose FP activity change, negative = inhibition, hits mostly inhibitors; O00255; active = well fitted inhibition curve with a large enough effect in the polarisation, with a control signal flat, not every such curve was filed as active; inconclusive = small, poorly fitted or top-dose-only effect, or effect the other way, or a change in a side signal; inactive = no such curve, though single readings can be large or run the other way; the % refers to the polarisation; note: potency is the fitted concentration of half-maximal effect; % of control where 0% means no effect
ClpP mod = qHTS Assay for Activators of ClpP; purified B. subtilis ClpP, FRET peptide cleavage, 20 min; Potency, µM (highest dose often 57.5 µM), without a hit: top-dose activity change, negative = active; 340,000 tested, 1.9% active; ATP-dependent Clp protease proteolytic subunit (Bacillus subtilis (strain 168)), P80244; active = well fitted falling curve with a large enough effect; inconclusive = small, poorly fitted or top-dose-only effect; inactive = no such curve, though single readings can be large or run the other way; note: potency is the fitted concentration of half-maximal effect; the source files actives as falling curves though it sought activators and does not explain the sign; nearly all actives have a fitted effect of over 65% in size
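Buffer: 100 mM Tris/HCl pH8, 100 mM KCl, 0.05% low protease BSA, 2.5% glycerol, 0.01% Tween-20. ClpP 10 microg/mL final; 20 min RT; delta FRET normalized to ADEP and DMSO controls.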
Menin MLL FP FL = displaces fluorescein MLL peptide from human menin; AID 1766; FP activity change, % at 61.4 µM; 290,000 tested, under 10 active; Fluorescence polarization, fluorescein-MLL peptide displacement from menin; active = well fitted curve in the direction sought with a large enough effect in the polarisation, not every such curve was filed as active; inconclusive = small, poorly fitted or top-dose-only effect, or effect the other way, or a change in a side signal; inactive = no such curve, though single readings can be large or run the other way; the % refers to the polarisation; note: % of control where 0% means no effect
PINK1 expr mod = changes PINK1 expression. 410,000 tested, 0.2% active. PINK1 immunofluorescence, high-content cytometry, 24 h. Potency, µM (doses to about 76.6 µM), for inactives: at the highest dose activation (PINK1 increase), usual class: activators; active = well fitted activation curve with a large enough effect; inconclusive = small, poorly fitted or top-dose-only effect; cell line not stated here; note: potency is the fitted concentration of half-maximal effect; % of control where 0% means no effect; nearly all actives have a fitted effect of over 65% in size
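PINK1 protein, normally rapidly degraded, was detected by immunofluorescence after 24 hour compound treatment of a stable cell line. Titration data (5 concentrations) came from laser-scanning cytometry, with CCCP-treated wells as controls.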
MLL CXXC-DNA inh = blocks binding of human MLL CXXC domain to DNA; Q03164; MLL-CXXC / FITC-HOXA9 DNA fluorescence polarization; Potency, µM (titrated, usually from 115 µM), without a hit: top-dose activity change, negative = inhibition, usual class: inhibitors; 290,000 tested, 0.037% active; active = well fitted inhibition curve with a large enough effect in the polarisation, with a control signal flat, not every such curve was filed as active; inconclusive = small, poorly fitted or top-dose-only effect, or effect the other way, or a change in a side signal; inactive = no such curve, though single readings can be large or run the other way; the % refers to the polarisation; note: potency is the fitted concentration of half-maximal effect
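Steps: dispense CXXC domain solution (7 uM) → pin compounds or unlabeled HOX-A9 DNA control → 5 min ambient → add FLSN-HOX-A9 solution (50 nM) → spin → 30 min ambient → fluorescence polarization. Tris pH 7.5/NaCl/DTT/BSA buffer.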
Numbers without * were called inactive; [ ] = remark or other dose. Hits are enriched below; roughly 1.9% of the tested compounds scored in any of these assays.

For O=C(COc1ccc2c(-c3ccccc3)cc(=O)oc2c1)NCCCN1CCOCC1 the results were ClpP mod 0.9%, PINK1 expr mod 0.4% and MLL CXXC-DNA inh 1.0%.
O=C(Nc1nncs1)c1ccc(Br)c(S(=O)(=O)N2CCCC2)c1 was read as Epigenetic derep -3.0%, Menin MLL FP TR 23.2%, ClpP mod 31.6µM*, Menin MLL FP FL 3.5, PINK1 expr mod 0.9% and MLL CXXC-DNA inh -6.9%.
Cc1ccc(CNc2ncnc3sc(C(=O)N4CCC[C@H]4C(N)=O)c(C)c23)o1 was read as PINK1 expr mod -0.5%.
Screening Cc1ccc(SC(=O)c2c([N+](=O)[O-])c(C)nn2C)cc1 returned Epigenetic derep 22.4µM*, Menin MLL FP FL 4.8, PINK1 expr mod 4.3% and MLL CXXC-DNA inh -8.0%.
Screening Cc1c(CC(=O)NCCc2ccccc2)c(=O)oc2c(C)c3occ(C(C)(C)C)c3cc12 returned Epigenetic derep -2.0%, ClpP mod 31.6µM* and PINK1 expr mod 0.6%.
Screening COC(=O)C1=CN(Cc2ccc(OC)c(OC)c2)C=C(C(=O)OC)C1c1cccc(OC)c1OC returned Menin MLL FP TR inconclusive, ClpP mod -1.8%, Menin MLL FP FL 0.2, PINK1 expr mod 2.0% and MLL CXXC-DNA inh 3.0%.
Screening CCCN1CNc2c(c(=O)[nH]c(=S)n2CCc2cc(C)cc(C)c2)C1 returned ClpP mod -4.7% and PINK1 expr mod 3.4%.
For Cc1ccc(C(=O)NCCc2nnc3n2CCN(Cc2ccnc4ccccc24)CC3)c(C)c1 the results were PINK1 expr mod -1.2%.
Screening COC(=O)C1=CN(C2CC2)C=C(C(=O)OC)C1c1ccccc1OC returned Epigenetic derep -4.6%, Menin MLL FP TR -9.6%, ClpP mod 31.6µM*, Menin MLL FP FL -1.5, PINK1 expr mod -1.4% and MLL CXXC-DNA inh -1.5%.
CC(CCc1ccccc1)NC(=O)COC(=O)c1ccccc1Br (stereo unspecified) was read as Menin MLL FP TR -14.3%, ClpP mod 0.4%, Menin MLL FP FL -3.7, PINK1 expr mod 0.4% and MLL CXXC-DNA inh 6.0%.
Screening CCOc1cc(/C=C2\C(=O)NN(c3ccccc3)C2=O)cc([N+](=O)[O-])c1O returned Epigenetic derep 0.7%, Menin MLL FP TR inconclusive, Menin MLL FP FL -6.5, PINK1 expr mod 1.5% and MLL CXXC-DNA inh inconclusive.
Screening CCOC(=O)N1CCN(C(=O)c2cn(CC(C)C)c(=O)c3c2c2ccccc2n3C)CC1 returned Epigenetic derep 0.0%, Menin MLL FP TR -8.7%, ClpP mod 25.1µM*, Menin MLL FP FL -2.7, PINK1 expr mod 17.8%[38.3 µM] and MLL CXXC-DNA inh -8.0%.
Screening CCC(=O)NC1=C(C#N)C2(CCCC2)Cc2ccccc21 returned Epigenetic derep 0.7%, Menin MLL FP TR 5.9%, ClpP mod 31.6µM*, Menin MLL FP FL -0.6, PINK1 expr mod 1.0% and MLL CXXC-DNA inh -5.1%.
CC(=O)N/C(=C/c1ccccc1)c1ccncc1 was read as ClpP mod -17.2% and PINK1 expr mod -0.7%.
O=C(Nc1cccc2ccccc12)N1CCOCC1 was read as Epigenetic derep 0.0%, Menin MLL FP TR -12.4%, ClpP mod 25.1µM*, Menin MLL FP FL -0.9, PINK1 expr mod 3.4%[38.3 µM] and MLL CXXC-DNA inh 0.2%.
COCC(C)N=C1NN=C(c2cc(C)n(Cc3ccccc3Cl)c2C)CS1 (stereo unspecified) was read as Epigenetic derep -2.5%, Menin MLL FP TR -15.9%, ClpP mod -0.9%, Menin MLL FP FL -1.2, PINK1 expr mod 35.5µM* and MLL CXXC-DNA inh -8.0%.
O=C(NCc1ccccc1)N(Cc1nc2ccccc2c(=O)[nH]1)C1CCCC1 was read as Epigenetic derep 1.7%, Menin MLL FP TR -2.8%[11.7 µM], ClpP mod 14.1µM*, Menin MLL FP FL 1.8, PINK1 expr mod -0.8% and MLL CXXC-DNA inh -9.8%.
`OC(c1ccc2c(c1)CN(Cc1c[nH]c3ccccc13)CCO2)c1ccccn1` (stereo unspecified) gave PINK1 expr mod -0.1%.
`O=C(CCc1nc(-c2ccccc2)c(-c2ccccc2)o1)OCc1ccc(Cl)cc1` gave Epigenetic derep 1.0%, Menin MLL FP TR inconclusive, ClpP mod 31.6µM*, Menin MLL FP FL 4.7, PINK1 expr mod 2.9%[38.3 µM] and MLL CXXC-DNA inh 9.8%.
Screening N#C/C(=C/c1ccc(N2CCCCC2)o1)C(=O)Nc1ccc2ccccc2c1 returned Epigenetic derep 2.51µM*, Menin MLL FP TR inconclusive, ClpP mod -1.7%, Menin MLL FP FL inconclusive, PINK1 expr mod 7.08µM* and MLL CXXC-DNA inh 7.3%.
`Cc1cccc(C)c1NC(=O)CN(C)C(=O)c1cc(S(=O)(=O)N(C)C)ccc1N1CCCC1` gave ClpP mod -22.6% and PINK1 expr mod 1.3%.
Screening COC(=O)c1sc2ccccc2c1-n1cccc1C(=O)C(=O)Nc1ccc(C)cc1 returned Epigenetic derep -2.0%, Menin MLL FP TR 2.0%, ClpP mod -0.8%, Menin MLL FP FL 11.1, PINK1 expr mod 12.5% and MLL CXXC-DNA inh -12.3%.
For CCC(c1nnc(SCC(=O)Nc2cc(S(C)(=O)=O)ccc2Cl)n1Cc1ccccc1)N(C)C (stereo unspecified) the results were Menin MLL FP TR -15.1%, ClpP mod 31.6µM*, Menin MLL FP FL -1.0, PINK1 expr mod -2.5% and MLL CXXC-DNA inh 0.6%.
`NC(=O)[C@@H]1CCCN1C(=O)CCN1Cc2ccccc2OC(c2ccccc2F)C1` (stereo partly specified) gave PINK1 expr mod 0.1%.
Screening Cc1cnc(SCc2ccccn2)nc1C1CCCN(C(=O)c2coc3c2C(=O)CCC3)C1 (stereo unspecified) returned PINK1 expr mod 0.4%.
Screening NC(=O)C1CCN(C(=O)c2cc(-c3ccc(Cl)s3)nc3ccccc23)CC1 returned ClpP mod 4.1% and PINK1 expr mod 1.2%.
`COc1ccccc1CCn1c(N)c(C#N)c2nc3ccccc3nc21` gave Epigenetic derep inconclusive, Menin MLL FP TR -15.4%, ClpP mod 31.6µM*, Menin MLL FP FL 3.7, PINK1 expr mod 21.5%[38.3 µM] and MLL CXXC-DNA inh 2.5%.
For N#Cc1c(NCCCO)nc(-c2ccco2)c2c1CCCC2 the results were Epigenetic derep -0.2%, Menin MLL FP TR 0.3%, ClpP mod 28.2µM*, Menin MLL FP FL inconclusive, PINK1 expr mod 0.1% and MLL CXXC-DNA inh 2.2%.
`COC(=O)c1ccc(N2CCCCC2)c(NS(=O)(=O)c2ccc(C)cc2)c1` gave Epigenetic derep 2.1%, Menin MLL FP TR -1.1%, ClpP mod -8.9%, Menin MLL FP FL -8.0, PINK1 expr mod -6.9%[38.3 µM] and MLL CXXC-DNA inh 2.1%.
`COc1ccc(CC(=O)N(Cc2cc3cc(OC)ccc3[nH]c2=O)C(C)C)cc1` gave Epigenetic derep 0.0%, Menin MLL FP TR 5.1%, ClpP mod 31.6µM*, Menin MLL FP FL 3.6, PINK1 expr mod 0.5% and MLL CXXC-DNA inh 0.3%.
